From PubChem BioAssay (NCI)
This is part of a sample that, as a whole, favours compounds with a hit. Of some 79,000 tested, about 15% had one in any assay. No stated cut-off is given here; in the data, active means growth inhibition above about 70%; inactive means the rest.

Columns and labels:
[1] = NCI Yeast Anticancer Drug Screen. Data for the rad50 strain (AID 155);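 further: 0% = growth of vehicle-only cultures of the same strain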; conditions: S. cerevisiae rad50 strain growth inhibition; at 50.0 µM; hits give high values
Procedure, shortened: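 Cells are treated with compound, grown, and their growth is then scored against vehicle-only cultures of the same repair-deficient yeast strain.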

[2] = NCI Yeast Anticancer Drug Screen. Data for the mec2-1 strain (AID 157); conditions: S. cerevisiae mec2-1 strain, at 50.0 µM, hits give high values
Procedure, shortened: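 Using mec2-1 yeast: add compound, measure growth, express inhibition versus vehicle-treated cultures.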

[3] = NCI Yeast Anticancer Drug Screen. Data for the sgs1 mgt1 strain (AID 161);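 further: 0% = growth of cultures given vehicle only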; conditions: S. cerevisiae sgs1 mgt1 strain, at 50.0 µM, hits give high values
Procedure, shortened: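 This yeast growth screen uses a strain with defined DNA-repair lesions; compound-treated growth is compared with vehicle-treated growth.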

[4] = NCI Yeast Anticancer Drug Screen. Data for the cln2 rad14 strain (AID 165);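 further: 0% = growth equal to vehicle treated cultures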; conditions: S. cerevisiae cln2 rad14 strain, at 50.0 µM, hits give high values
Procedure, shortened: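 Yeast strain cln2 rad14, bearing defects in cell cycle control and DNA repair, serves as the test system; values reflect growth inhibition compared with vehicle.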

[5] = NCI Yeast Anticancer Drug Screen. Data for the bub3 strain (AID 167); conditions: S. cerevisiae bub3 mutant strain, at 50.0 µM, hits give high values
Procedure, shortened: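 Part of a panel of yeast mutants defective in DNA damage repair or cell cycle regulation. Each strain is grown with compound, and inhibition is calculated relative to solvent-treated cultures.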

[6] = NCI Yeast Anticancer Drug Screen. Data for the mlh1 rad18 strain (AID 175); conditions: S. cerevisiae mlh1 rad18 strain growth inhibition; at 50.0 µM; hits give high values
Procedure, shortened: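 Steps: expose repair-defective yeast to compound; measure growth; express inhibition against vehicle-treated controls.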

Measured: growth inhibition

Cc1cc(C(=O)O)c(C#N)c(=O)n1C
inactive: [1] -1.55% | [2] 5.3% | [3] -12.6% | [4] -13.6% | [5] -12% | [6] 8.55%

O=C(CCCSCCCC(=O)N/N=C/c1ccccc1O)N/N=C\c1ccccc1O
inactive: [1] 4.7% | [2] -0.5% | [3] 4.95% | [4] 0.75% | [5] 6.65% | [6] 19.8%

O=C(Nc1ccccc1Cl)c1ccccc1O
inactive: [1] 10.1% | [2] -8.7% | [3] -3.2% | [4] -48.6% | [5] -5% | [6] -16.4%

CCCCCC(=O)/C=C/Sc1n[nH]c(=O)[nH]c1=O
inactive: [1] 60.5% | [2] 41.1% | [3] 64.2% | [4] 27.9% | [5] 55% | [6] 62.1%

O=C(NC(Cc1c[nH]c2ccccc12)(C(=O)O)C(=O)O)OCc1ccccc1
inactive: [1] 23.1% | [2] 15.1% | [3] 18.7% | [4] 29.1% | [5] 2.1% | [6] 17.8%

NC(CSSCC(NC(=O)CNC(=O)OCc1ccccc1)C(=O)O)C(=O)O (centres undefined)
inactive: [1] -13.3% | [2] -38% | [3] -11.2% | [4] -62.8% | [5] -1.05% | [6] 2%

CN(CCSCC(N)C(=O)O)CCSCC(N)C(=O)O (centres undefined)
inactive: [1] 5% | [2] 11.2% | [3] 0.7% | [4] 29.4% | [5] -58% | [6] 28.6%

CCN(C(=N)C#N)c1ccccc1
inactive: [1] 29.8% | [2] 13.2% | [3] 10.1% | [4] 24.4% | [5] 29.9% | [6] 27.1%

CC(C)(C)SC1C(O)C(CO)OC1n1ccc(Nc2ccccc2)nc1=O (centres undefined)
inactive: [1] -17.9% | [2] 10.8% | [3] -24.6% | [4] -15.8% | [5] 1.55% | [6] 4.65%

Oc1[nH]c2ccccc2c1N=NC(=S)Nc1cccc(Cl)c1
inactive: [1] -0.35% | [2] 4.4% | [3] 55.5% | [4] 35% | [5] 23.5% | [6] 15.2%

CCC1(C)C=Cc2c(cc(OC)c3c(=O)c4ccccc4n(C)c23)O1 (centres undefined)
inactive: [1] -21.8% | [2] -27.4% | [3] -33.8% | [4] -19.6% | [5] 4.05% | [6] -26.4%

CC(C)(C#N)CCCCC(N)=O
inactive: [1] -1.4% | [2] -13.4% | [3] -12.2% | [4] -6.1% | [5] -19.1% | [6] -10.7%

O=C1CC2[C@@H](N3CCCC3)CCC(N1Cc1ccccc1)C2(O)O (some centres undefined)
inactive: [1] -6.75% | [2] -38% | [3] 1.2% | [4] -4.05% | [5] -19.8% | [6] 3.25%

CS(=O)(=O)OC1C(OC(=O)c2ccccc2)OC(COC(=O)c2ccccc2)C1OC(=O)c1ccccc1 (centres undefined)
inactive: [1] 14.8% | [2] -13.6% | [3] 4.9% | [4] -28.7% | [5] 9.7% | [6] -13.8%

CC1=CN2C(c3ccc(Cl)cc3)=NON(c3ccc(C)cn3)C2C=C1 (centres undefined)
inactive: [1] -21.6% | [2] -4.75% | [3] 0.65% | [4] -50.8% | [5] 5.25% | [6] 8.35%

Nc1nc(N)c(Nc2ccc(Cl)cc2)c(Cl)n1
inactive: [1] 50% | [2] 29.2% | [3] 66.3% | [4] 35.2% | [5] 40.9% | [6] 50.5%

O=C1CCCC1CN1CCCCC1 (centres undefined)
inactive: [1] 3.25% | [2] -31.8% | [3] -13.7% | [4] 8.5% | [5] 22.1% | [6] -7.25%

C=C(CC(O)c1ccccc1)C(=O)Nc1ccccc1OC (centres undefined)
inactive: [1] 25.9% | [2] 0.45% | [3] 13.3% | [4] 1.25% | [5] 6.3% | [6] 4.1%

Cc1nc2ccccc2c(=O)n1NC(=O)c1ccccn1
inactive: [1] -6.6% | [2] -10% | [3] -11.6% | [4] -1.05% | [5] -5.55% | [6] -8.25%
